Bioassay records (PubChem BioAssay)
Most compounds without a hit are left out; they make up all but 2.1% or so of the library.
Myeloid diff MLP: myeloid differentiation induction; 1% of 360,000 active; ER-HoxA9 myeloid progenitors, lysozyme-GFP differentiation, flow cytometry; calls only at 10 µM; AID 624256;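 active = normalized GFP-positive differentiation at or above the plate's own cutoff, the solvent-only control mean plus 3 SD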;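 also: cells exposed to compound for four days before flow analysis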
TPT1 inh: blocks Candida albicans tRNA 2'-phosphotransferase | inhibition, % at 5 µM | 0.81% of 300,000 active | AID 1962 | recombinant caTPT1, FP RNA substrate dephosphorylation;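 active = inhibition above the mean of all tested compounds plus 3 SD, set per screening campaign, cut at about 24% in these data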
Rpn11 inh: Rpn11 (human) deubiquitinase inhibition; O00487; human 26S proteasome, Ub4-pepOG fluorescence polarization; 20S core pre-blocked with epoxomicin; inhibition, % at 20 µM; 0.59% of 360,000 active;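 active = inhibition at 20 µM, scaled to each plate's controls, above about 33%, limit read from the data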
HNF4A DNA FP: change in binding of human HNF4 alpha to DNA; P41235; HNF4a-FITC DNA binding, fluorescence polarization, 1 h; activity change, % at 10 µM; 0.3% of 360,000 active; in the data active = activity change above about 30%, passing the limit was not always enough
Target sequence (P41235 whole entry, looked up): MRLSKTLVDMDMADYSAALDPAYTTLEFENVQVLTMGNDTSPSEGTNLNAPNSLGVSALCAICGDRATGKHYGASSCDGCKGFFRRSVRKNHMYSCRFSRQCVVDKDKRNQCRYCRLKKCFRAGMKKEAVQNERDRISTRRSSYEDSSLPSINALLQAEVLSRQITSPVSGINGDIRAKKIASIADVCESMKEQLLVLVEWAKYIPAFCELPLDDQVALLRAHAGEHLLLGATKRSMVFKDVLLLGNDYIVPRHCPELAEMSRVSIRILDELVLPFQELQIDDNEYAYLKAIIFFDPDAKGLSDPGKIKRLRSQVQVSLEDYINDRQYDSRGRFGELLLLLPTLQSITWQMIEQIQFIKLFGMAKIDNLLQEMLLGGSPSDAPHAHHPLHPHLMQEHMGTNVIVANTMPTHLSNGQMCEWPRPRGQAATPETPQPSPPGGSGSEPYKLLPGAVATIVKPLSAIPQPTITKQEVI
Of the large screens only hits and unclear results are named; the others gave an inactive call; ! = not active in a repeat.

CCCCn1cnc2c(c(-c3ccccc3)c(-c3ccccc3)n2Cc2ccco2)c1=N	none
Cc1ncc([N+](=O)[O-])n1CC(=O)N/N=C/c1ccc(F)cc1	Myeloid diff MLP active
CC(=O)Nc1nc(C)nc(-c2ccccc2OC(C)=O)n1	none
Cc1cc2c(NCCc3ccccc3)ncnc2s1	Myeloid diff MLP active
COc1ccc(C(C(=O)NC(C)(C)C)N(CCC(C)C)C(=O)CCC(=O)Nc2cc(C)on2)cc1 (configuration not stated)	Myeloid diff MLP active
C1=C2C[N+]3(CCCC3)CC2Cc2ccc3ccccc3c21 (configuration not stated)	Myeloid diff MLP active
O=C(OCC(=O)N1CCN(C(=O)c2ccco2)CC1)c1ccc(S(=O)(=O)N2CCCCC2)cc1	HNF4A DNA FP 50.0 (no result: Myeloid diff MLP)
C#CCOCCOCCOCCNc1nc(N2CCN(C(=O)CCCCCCCCCCNC(=O)Cn3cc(CCCCCN)nn3)CC2)nc(N2CCN(C(=O)CCCCCCCCCCNC(=O)Cn3cc(CCCCCN)nn3)CC2)n1	HNF4A DNA FP 38
Cc1oc(-c2ccccc2)nc1C(=O)OCC(=O)NCc1ccc(Cl)cc1	none (no result: TPT1 inh)
Cc1cc(/C=C\c2ccc3cc(N(C)C)ccc3[n+]2C)c(C)n1-c1ccccc1	Myeloid diff MLP inconclusive, Rpn11 inh 82
O=C(NCc1ccc(OC(F)(F)F)cc1)c1cccc2c1C(=O)c1ccc(N3CCCC3)cc1S2(=O)=O	Myeloid diff MLP active (not shown: TPT1 inh, Rpn11 inh)
CC(C)(C)C(=O)N1CCN(c2nc3ccc(Br)cc3s2)CC1	Myeloid diff MLP active
COc1ccc(/C=C2/C(=O)N(c3ccccc3)N=C2C)cc1	none
c1ccc(N2CCN(c3cnccn3)CC2)nc1	none
C#CCOCCOCCOCCNc1nc(N2CCN(C(=O)CCCCCCCCCCNC(=O)Cn3cc(CCCCCN)nn3)CC2)nc(N2CCN(C(=O)CCCCCCCCCCNC(=O)[C@H]([C@@H](C)CC)n3cc(CCCCN=C(N)N)nn3)CC2)n1	Rpn11 inh 41
CCC(=O)N(CCC(c1ccco1)C(C)C)Cc1ccccc1 (configuration not stated)	none
O=C(c1ccccc1F)N1CCCC(N2CCN(Cc3ccc4c(c3)OCO4)CC2)C1 (configuration not stated)	none (no result: TPT1 inh)
COc1ccc(-c2cc(=O)oc3c(C)c(OC(C)C(C)=O)ccc23)cc1 (configuration not stated)	Myeloid diff MLP active
O=S(=O)(NCCN1CCOCC1)c1ccc2ccccc2c1	none (no result: TPT1 inh)
O=C(Nc1cccc(Cl)c1Cl)c1cc(S(=O)(=O)NCCc2ccccc2)ccc1F	none
Oc1ccc(C[C@@H]2CNCCN2CCc2cc(C(F)(F)F)cc(C(F)(F)F)c2)cc1	Myeloid diff MLP active
Cn1c(=O)c2c(nc(CN3CCN(c4ccc(F)cc4)CC3)n2CCN2CCOCC2)n(C)c1=O	HNF4A DNA FP 75
Cc1cc(=O)n2c3ccccc3n(CC(O)CN3CCOCC3)c2c1C#N (configuration not stated)	none
CSc1ncccc1C(=O)OCC(=O)Nc1ccc2c(c1)CCC2	none (no result: TPT1 inh)
O=c1c[n+]([O-])c2ccccc2n1OCc1c(F)cccc1F	Myeloid diff MLP active
C#CCOCCOCCOCCNc1nc(N2CCN(C(=O)CCCCCCCCCCNC(=O)[C@H](CCCCN)n3cc(C)nn3)CC2)nc(N2CCN(C(=O)CCCCCCCCCCNC(=O)[C@H](CCCCN)n3cc(CCCC(=O)O)nn3)CC2)n1	HNF4A DNA FP 38
CC(C)(C)OC(=O)N[C@@H](Cc1ccccc1)C(=O)N1CCC(C(=O)N[C@@H](CCC(N)=O)C(=O)O)CC1	none
CCCNC(=O)c1cc(C2CCCN(C(=O)C3CC3)C2)on1 (configuration not stated)	none (no result: TPT1 inh)
Cn1c2ccccc2c2cnn(CC(=O)Nc3ccc(F)cc3F)c(=O)c21	Myeloid diff MLP active
O=C(Cn1c(NCCCO)nc2ccccc21)c1cccs1	none
N#Cc1cccc(NC(=O)CSc2ccccc2)c1	none
